# Assay results from PubChem BioAssay (EPA / NIEHS).
# Activity calls are given as the source filed them. The calls were made as follows: active = hit-call score of the fitted dose curve at least 0.9, where 1 is the maximum; inactive = score below 0.9.
# Columns and labels:
# Conditions in all cases: mRNA level, 48 h; actives raise or lower the signal
# CYP4A11 (gene 1579) = assay: LTEA_HepaRG_CYP4A11: Life Technologies and Expression Analysis (LTEA) Assay for CYP4A11 using HepaRG (AID 2283486)
# In short: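 Readout is CYP4A11 transcript level by qRT-PCR, normalized to three housekeeping genes and fitted bidirectionally against 0.5% DMSO. Human HepaRG cells were treated 48 h, in duplicate, with an 8-point half-log series topping at 100 uM.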
# [1] = read-out: Cytochrome P450 3A4 (Homo sapiens) (UniProt P08684); assay: LTEA_HepaRG_CYP3A4: Life Technologies and Expression Analysis (LTEA) Assay for CYP3A4 using HepaRG (AID 2283487)
# In short: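 Differentiated HepaRG cells in serum-free induction medium exposed in duplicate for 48 h to 8 half-log concentrations up to 100 uM in 0.5% DMSO. CYP3A4 mRNA measured by qRT-PCR normalized to ACTB, GAPDH and POLR2A; bidirectional fit versus DMSO.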
# [2] = read-out: DNA damage-inducible transcript 3 (DDIT3), DDIT3 (gene 1649); assay: LTEA_HepaRG_DDIT3: Life Technologies and Expression Analysis (LTEA) Assay for DNA damage-inducible transcript 3 (DDIT3) using HepaRG (AID 2283488)
# In short: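 HepaRG cells, 48 h after plating, exposed 48 h in serum-free induction medium to 8 half-log concentrations up to 100 uM in 0.5% DMSO, in duplicate. DDIT3 mRNA measured by TaqMan qRT-PCR, normalized to ACTB, GAPDH and POLR2A. Fitted bidirectionally against DMSO.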
# [3] = read-out: Pro-epidermal growth factor (Homo sapiens) (UniProt P01133); assay: LTEA_HepaRG_EGF: Life Technologies and Expression Analysis (LTEA) Assay for Epidermal growth factor (EGF) using HepaRG (AID 2283489)
# In short: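 EGF transcript measured by Fluidigm TaqMan qRT-PCR with three housekeeping genes for normalization, 48 h after dosing HepaRG cultures in duplicate (top 100 uM, half-log steps, 0.5% DMSO vehicle). Gain or loss relative to DMSO fitted.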
# [4] = read-out: Early growth response protein 1 (EGR1) transcription factor, EGR1 (gene 1958); assay: LTEA_HepaRG_EGR1: Life Technologies and Expression Analysis (LTEA) Assay for Early growth response protein 1 (EGR1) transcription factor using HepaRG (AID 2283490)
# In short: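 Differentiated human HepaRG cells in serum-free induction medium were exposed in duplicate for 48 h to eight concentrations (top 100 uM, half-log steps) in 0.5% DMSO. EGR1 mRNA was quantified by qRT-PCR, normalized to ACTB, GAPDH and POLR2A, and fitted bidirectionally versus DMSO.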
# [5] = read-out: Ezrin (EZR), EZR (gene 7430); assay: LTEA_HepaRG_EZR: Life Technologies and Expression Analysis (LTEA) Assay for Ezrin (EZR) using HepaRG (AID 2283491)
# In short: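 Differentiated human HepaRG cells, 48 h after plating, were exposed in serum-free induction medium for 48 hours to eight half-log concentrations up to 100 uM in 0.5% DMSO. EZR mRNA was measured by TaqMan qRT-PCR, normalized to ACTB, GAPDH and POLR2A, and fitted bidirectionally against DMSO.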
# [6] = read-out: Cytochrome P450 3A7 (Homo sapiens) (UniProt P24462); assay: LTEA_HepaRG_CYP3A7: Life Technologies and Expression Analysis (LTEA) Assay for CYP3A7 using HepaRG (AID 2283492)
# In short: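 CYP3A7 transcript measured by qRT-PCR (ACTB, GAPDH, POLR2A normalization) after 48 h chemical exposure of HepaRG cells in duplicate. Eight half-log concentrations, maximum 100 uM, 0.5% DMSO vehicle; bidirectional curve fitting against DMSO baseline.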
# CYP3A5 (gene 1577) = assay: LTEA_HepaRG_CYP3A5: Life Technologies and Expression Analysis (LTEA) Assay for CYP3A5 using HepaRG (AID 2283493)
# In short: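 HepaRG cells, plated 48 h then in serum-free induction medium, dosed in duplicate for 48 h with eight half-log concentrations up to 100 uM in 0.5% DMSO. Gene mRNA by Fluidigm TaqMan qRT-PCR, normalized to ACTB, GAPDH, POLR2A.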
# [7] = read-out: Fatty Acid-Binding Protein 1 (FABP1), FABP1 (gene 2168); assay: LTEA_HepaRG_FABP1: Life Technologies and Expression Analysis (LTEA) Assay for Fatty Acid-Binding Protein 1 (FABP1) using HepaRG (AID 2283494)
# In short: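 Differentiated human HepaRG cells were exposed in duplicate for 48 h in serum-free induction medium to 8-point half-log concentration series topping at 100 uM in 0.5% DMSO. FABP1 mRNA measured by TaqMan qRT-PCR, normalized to ACTB/GAPDH/POLR2A; bidirectional fit versus DMSO.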
# [8] = read-out: Cytochrome P450 4A22 (Homo sapiens) (UniProt Q5TCH4); assay: LTEA_HepaRG_CYP4A22: Life Technologies and Expression Analysis (LTEA) Assay for Cytochrome P450 4A22 (CYP4A22) using HepaRG (AID 2283495)
# In short: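 Gene expression measured by qRT-PCR against three housekeeping genes (ACTB, GAPDH, POLR2A), with gain or loss fitted relative to 0.5% DMSO vehicle. HepaRG cultures received 48 h chemical treatment, top concentration 100 uM, half-log steps, duplicate wells.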
# [9] = read-out: Cytochrome P450 7A1 (Homo sapiens) (UniProt P22680); assay: LTEA_HepaRG_CYP7A1: Life Technologies and Expression Analysis (LTEA) Assay for Cytochrome P450 7A1 (CYP7A1) using HepaRG (AID 2283496)
# In short: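 HepaRG cells plated 48 h, then switched to serum-free induction medium and exposed in duplicate for 48 h to 8-point half-log series from 100 uM in 0.5% DMSO. CYP7A1 mRNA by qRT-PCR (TaqMan), normalized to ACTB/GAPDH/POLR2A; bidirectional fit versus DMSO.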
# [10] = read-out: Glutathione S-Transferase (GSTA2), GSTA2 (gene 2939); assay: LTEA_HepaRG_GSTA2: Life Technologies and Expression Analysis (LTEA) Assay for Glutathione S-Transferase (GSTA2) using HepaRG (AID 2283497)
# In short: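 Human HepaRG cells, plated 48 h, then exposed in serum-free induction medium for 48 h to eight half-log concentrations up to 100 uM in 0.5% DMSO, duplicate. GSTA2 mRNA by qRT-PCR, normalized to ACTB/GAPDH/POLR2A; bidirectional fit versus DMSO.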
# [11] = read-out: Glutamate-cysteine ligase catalytic (GCLC), GCLC (gene 2729); assay: LTEA_HepaRG_GCLC: Life Technologies and Expression Analysis (LTEA) Assay for Glutamate-cysteine ligase catalytic (GCLC) using HepaRG (AID 2283498)
# In short: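 Differentiated human HepaRG cells, plated 48 h then switched to serum-free induction medium, were exposed in duplicate for 48 h to 8 half-log concentrations topping at 100 uM in 0.5% DMSO. GCLC mRNA was quantified by qRT-PCR against ACTB, GAPDH and POLR2A.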
# [12] = read-out: growth arrest and DNA damage 45 (GADD45G), GADD45G (gene 10912); assay: LTEA_HepaRG_GADD45G: Life Technologies and Expression Analysis (LTEA) Assay for growth arrest and DNA damage 45 (GADD45G) using HepaRG (AID 2283499)
# In short: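 GADD45G transcript level by qRT-PCR (housekeeping-normalized: ACTB, GAPDH, POLR2A) after 48 h chemical treatment of a single HepaRG lot in serum-free induction medium; eight-point half-log series up to 100 uM in 0.5% DMSO, duplicates, up- or down-regulation scored.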
# [13] = read-out: Glutamate-cysteine ligase regulatory (GCLM), GCLM (gene 2730); assay: LTEA_HepaRG_GCLM: Life Technologies and Expression Analysis (LTEA) Assay for Glutamate-cysteine ligase regulatory (GCLM) using HepaRG (AID 2283500)
# In short: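 Differentiated HepaRG cells exposed 48 h in serum-free induction medium to eight half-log concentrations up to 100 uM (0.5% DMSO). GCLM mRNA by TaqMan qRT-PCR, normalized to ACTB, GAPDH and POLR2A; bidirectional fit versus DMSO.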
# [14] = read-out: Glutathione S-transferase M3 (GSTM3), GSTM3 (gene 2947); assay: LTEA_HepaRG_GSTM3: Life Technologies and Expression Analysis (LTEA) Assay for Glutathione S-transferase M3 (GSTM3) using HepaRG (AID 2283501)
# In short: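 GSTM3 transcript levels came from Fluidigm TaqMan qRT-PCR normalized to three housekeeping genes, fitted in both directions against DMSO. HepaRG cultures received chemicals for 48 h in serum-free induction medium (0.5% DMSO), 8 half-log concentrations up to 100 uM, duplicate.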
# [15] = read-out: Heat shock 70 kDa protein 1 (HSPA1A), gene 3303; assay: LTEA_HepaRG_HSPA1A: Life Technologies and Expression Analysis (LTEA) Assay for Heat shock 70 kDa protein 1 (HSPA1A) using HepaRG (AID 2283502)
# In short: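 Human HepaRG cells in serum-free induction medium were exposed in duplicate for 48 h to 8 half-log concentrations, highest 100 uM, in 0.5% DMSO. HSPA1A mRNA read by TaqMan qRT-PCR, normalized to ACTB, GAPDH, POLR2A, fitted bidirectionally against DMSO.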
# [16] = read-out: Hypoxia-inducible factor 1-alpha (Homo sapiens) (UniProt Q16665); assay: LTEA_HepaRG_HIF1A: Life Technologies and Expression Analysis (LTEA) Assay for Hypoxia-inducible factor 1 (HIF1A) Trancription factor using HepaRG (AID 2283503)
# In short: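 Differentiated HepaRG cells in serum-free induction medium exposed 48 h, in duplicate, to 8-point half-log series from 100 uM in 0.5% DMSO. HIF1A mRNA measured by TaqMan qRT-PCR, normalized to ACTB/GAPDH/POLR2A, fitted bidirectionally versus DMSO.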
# [17] = read-out: 3-Hydroxy-3-Methylglutaryl-CoA Synthase 2 (HMGCS2), HMGCS2 (gene 3158); assay: LTEA_HepaRG_HMGCS2: Life Technologies and Expression Analysis (LTEA) Assay for 3-Hydroxy-3-Methylglutaryl-CoA Synthase 2 (HMGCS2) using HepaRG (AID 2283504)
# In short: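 Readout is HMGCS2 transcript by qRT-PCR, housekeeping-normalised (ACTB/GAPDH/POLR2A) and fitted bidirectionally against 0.5% DMSO. Differentiated HepaRG cells received chemicals 48 h, duplicate wells, eight half-log concentrations topping at 100 uM.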
# HGF (gene 3082) = assay: LTEA_HepaRG_HGF: Life Technologies and Expression Analysis (LTEA) Assay for Hepatocyte Growth Facto (HGF) using HepaRG (AID 2283505)
# In short: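 HGF transcript was quantified by TaqMan qRT-PCR against three housekeeping genes after 48 h treatment of HepaRG cells. Exposure ran in duplicate over eight half-log steps topping at 100 uM in 0.5% DMSO vehicle.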
# Sequence of Cytochrome P450 3A7 (Homo sapiens) (P24462 whole entry, looked up): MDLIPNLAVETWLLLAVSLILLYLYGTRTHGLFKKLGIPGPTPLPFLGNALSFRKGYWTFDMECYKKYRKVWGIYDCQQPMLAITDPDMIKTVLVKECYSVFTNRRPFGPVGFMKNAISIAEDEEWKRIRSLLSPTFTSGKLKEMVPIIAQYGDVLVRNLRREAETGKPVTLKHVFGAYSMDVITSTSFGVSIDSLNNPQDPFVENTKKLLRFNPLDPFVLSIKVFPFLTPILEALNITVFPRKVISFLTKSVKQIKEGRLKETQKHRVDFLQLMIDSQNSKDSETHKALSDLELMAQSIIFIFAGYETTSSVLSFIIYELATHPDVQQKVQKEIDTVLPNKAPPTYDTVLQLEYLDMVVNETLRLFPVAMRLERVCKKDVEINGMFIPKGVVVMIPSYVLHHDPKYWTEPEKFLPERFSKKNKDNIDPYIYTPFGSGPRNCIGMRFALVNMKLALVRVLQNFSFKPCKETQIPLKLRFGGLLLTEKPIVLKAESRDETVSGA
# Sequence of Hypoxia-inducible factor 1-alpha (Homo sapiens) (Q16665 whole entry, looked up): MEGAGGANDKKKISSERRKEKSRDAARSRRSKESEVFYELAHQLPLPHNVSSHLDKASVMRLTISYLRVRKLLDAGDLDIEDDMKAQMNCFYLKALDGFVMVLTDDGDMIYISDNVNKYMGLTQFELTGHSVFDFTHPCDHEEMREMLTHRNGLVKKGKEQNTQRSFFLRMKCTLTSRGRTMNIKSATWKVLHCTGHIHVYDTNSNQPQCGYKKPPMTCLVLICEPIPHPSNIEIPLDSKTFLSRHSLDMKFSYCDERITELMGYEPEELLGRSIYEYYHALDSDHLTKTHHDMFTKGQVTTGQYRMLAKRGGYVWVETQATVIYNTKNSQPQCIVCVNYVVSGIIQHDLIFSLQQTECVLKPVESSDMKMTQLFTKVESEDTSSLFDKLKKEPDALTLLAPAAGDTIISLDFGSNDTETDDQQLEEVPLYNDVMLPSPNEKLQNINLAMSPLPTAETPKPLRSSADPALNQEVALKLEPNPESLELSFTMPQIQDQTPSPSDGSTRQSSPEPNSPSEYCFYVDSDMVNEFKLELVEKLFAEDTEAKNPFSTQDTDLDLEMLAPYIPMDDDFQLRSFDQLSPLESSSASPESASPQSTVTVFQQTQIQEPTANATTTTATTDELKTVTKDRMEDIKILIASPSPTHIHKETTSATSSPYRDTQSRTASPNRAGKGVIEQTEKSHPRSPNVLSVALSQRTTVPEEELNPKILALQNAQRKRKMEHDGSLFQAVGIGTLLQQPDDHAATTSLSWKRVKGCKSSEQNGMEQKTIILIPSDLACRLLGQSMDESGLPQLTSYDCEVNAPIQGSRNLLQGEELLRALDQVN
# Sequence of Cytochrome P450 3A4 (Homo sapiens) (P08684 whole entry, looked up): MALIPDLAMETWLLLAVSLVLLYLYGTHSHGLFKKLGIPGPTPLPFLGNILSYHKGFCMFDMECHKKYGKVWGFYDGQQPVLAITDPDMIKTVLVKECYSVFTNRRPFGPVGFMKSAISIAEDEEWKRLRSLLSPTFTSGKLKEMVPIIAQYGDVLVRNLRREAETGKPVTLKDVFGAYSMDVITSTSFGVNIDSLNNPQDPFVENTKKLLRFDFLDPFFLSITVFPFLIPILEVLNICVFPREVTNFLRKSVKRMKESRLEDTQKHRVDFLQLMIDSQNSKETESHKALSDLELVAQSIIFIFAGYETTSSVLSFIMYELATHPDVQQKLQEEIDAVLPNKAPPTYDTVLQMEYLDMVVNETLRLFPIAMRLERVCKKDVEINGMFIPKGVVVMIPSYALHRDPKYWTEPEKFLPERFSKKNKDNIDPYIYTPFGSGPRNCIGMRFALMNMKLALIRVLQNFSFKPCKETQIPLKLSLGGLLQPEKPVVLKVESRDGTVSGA
smiles,measurement,setting,value
COc1ccc(C(=O)Nc2nc3ccccc3c(NCc3ccccc3)c2C#N)cc1,AC50,CYP4A11 (gene 1579),28.3 µM (active)
same,outcome,[1],inactive
same,outcome,[2],inactive
same,outcome,[3],inactive
same,AC50,[4],21.7 µM (active)
same,outcome,[5],inactive
same,AC50,[6],14.3 µM (active)
same,AC50,CYP3A5 (gene 1577),2.67 µM (active)
same,AC50,[7],18 µM (active)
same,AC50,[8],27.1 µM (active)
same,AC50,[9],17.8 µM (active)
same,AC50,[10],20.5 µM (active)
same,outcome,[11],inactive
same,AC50,[12],14.3 µM (active)
same,AC50,[13],10.9 µM (active)
same,outcome,[14],inactive
same,outcome,[15],inactive
same,outcome,[16],inactive
same,outcome,[17],inactive
same,outcome,HGF (gene 3082),inactive
CC(COCC(C)OC(=O)c1ccccc1)OC(=O)c1ccccc1 (centres undefined),outcome,CYP4A11 (gene 1579),inactive
same,outcome,[1],inactive
same,outcome,[2],inactive
same,outcome,[3],inactive
same,outcome,[4],inactive
same,outcome,[5],inactive
same,outcome,[6],inactive
same,outcome,CYP3A5 (gene 1577),inactive
same,outcome,[7],inactive
same,outcome,[8],inactive
same,outcome,[9],inactive
same,outcome,[10],inactive
same,outcome,[11],inactive
same,outcome,[12],inactive
same,outcome,[13],inactive
same,outcome,[14],inactive
same,outcome,[15],inactive
same,outcome,[16],inactive
same,outcome,[17],inactive
same,outcome,HGF (gene 3082),inactive
CC(C)(C)c1ccccc1,outcome,CYP4A11 (gene 1579),inactive
same,outcome,[1],inactive
same,outcome,[2],inactive
same,outcome,[3],inactive
same,outcome,[4],inactive
same,outcome,[5],inactive
same,outcome,[6],inactive
same,outcome,CYP3A5 (gene 1577),inactive
same,outcome,[7],inactive
same,outcome,[8],inactive
same,outcome,[9],inactive
same,outcome,[10],inactive
same,outcome,[11],inactive
same,outcome,[13],inactive
same,outcome,[14],inactive
same,outcome,[15],inactive
same,outcome,[16],inactive
same,outcome,[17],inactive
same,outcome,HGF (gene 3082),inactive
